# Test system: VDR:RXRa (NR concentration 270 nM, RXRa partner concentration 90 nM)
# Experiment: PBM binding z-score (relative to random genomic background probes); higher = stronger binding; sequences stand for … in GC…GCGATTGACAGCGTAGAATGAAGG
# Protocol: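 Protein-binding microarray (Agilent 4x180K custom design, double-stranded 60-nt probes: 5' GC cap, 34-nt variable region, 24-nt constant primer region; full probe sequence given). Purified or IVT nuclear receptor:RXRα heterodimers (3:1 NR:RXRα, mostly 270:90 nM) or homodimers were incubated for 1 h in PBS with 2% milk and no ligand, then detected with Alexa488 antibodies. Fluorescence from o1-orientation probes (~5 replicates averaged) was converted to z-scores against 500 random hg19 background probes. Variable regions are seed direct-repeat (DR0–DR5) sites, all their single-nucleotide variants and half-site ablations.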
row,Sequence,PBM binding z-score
1,TCTAGTTGGTCACGGAGGTCATACACGACGGGTA,5.88
2,AATACAGGGTCATCGTCGGCCAGAGTACGCACAG,5
3,CGAACTAGGTCATCCAGGACAGTAAATACATTGA,4.71
4,TATTGTAGATCAACAGGAGGTTAAGAAAGATCGA,0.587
5,TCTAGTTGGTCACGGAGGTCACCCACGACGGGTA,5.63
6,TCTAGTAGATCAACAGGAGGTTAAGAAAGATCGA,0.713
7,AGAACGAGGGCACGGTGAGTTGATAGCAGAGTAG,2.56
8,TCTCGGAGGACACGAAGGGCAGAGCTTTCCAGAG,0.0136
9,ACTATTAGTTGAGACGAGGGCACCCGATAGGTTG,0.529
10,CAAACTAGGCCACGAAAGGTCAAAGTCGAATGAC,4.9
11,TTACCAAGGTGAGCTGAGGTGGTTGATCCAACTC,-0.288
12,ACTTACGGGTCAACAAGGTTATAGCACGCGTATA,7.08
13,ACTAGCAGGCCAAGGGTTACTCAAGATTAGTCCG,0.0944
14,GGAACGAGGGCCTTCGAGTTGATAGCATGGCGAT,-0.0234
15,GCTGATAGGTCAGGTTGGTCAGCTAACGGGTACG,1.58
16,TCAGACATGTGAAGGTAACTCAGGTACGCAGTCG,0.627
17,GATACAAGGTCAAGGCCAGAGTACGCGTATTGAT,4.39
18,ATCGAAAGGGCGAGGTGAGTATAGAGAAAGGGAA,0.361
19,TAAGACAGGTGAAGGTAACTCAGGTACGCAGTCG,0.46
20,TCTAGCAGGCCACAGGGTCACTCAAGAGGTACGG,2.93

row,Sequence,PBM binding z-score
1,ATCGAAAGGTGGAAGGTGAGTATACCCACCCGAA,0.0525
2,TCTAGTCGGTCACGGAGGTCACACACGACGGGTA,6.56
3,GCTTACGAGTCAAAGGTTATAGCATGAATAGAAT,2.16
4,CCGACTGGAGCAGAAAGGTTACCATACCATCCGG,0.564
5,ATCTCTAGGTAACAAGTTCAGTGATAGAGAGGAC,1.91
6,CCCTACGGGTCACTGACAGGTTATAGCATTTGGA,3.56
7,AATGCAGGGTCACTAGGCCAGAGTAGGTACGAAT,4.04
8,CAGACTAGGTCACAGAGGTCAAAGTCCGTGCGTA,7.98
9,CAAACTAGGTCACGAAAGATCAAAGTCGAATGAC,3.03
10,CGAACTAAGTCAAGGACAGTGAATCTCCGCACGC,-0.36
11,TCTATTAGTAGATTAGGGCAACCGAAACAGCGGA,0.247
12,CAAACTAAGTCACCGGAAGGTCAAAGTCCGCATG,3.59
13,GCTAGCAGGCCATTTGGGTCACTAAATGACGGGC,0.655
14,CAGCGTAGGTCAGGGCCAGTATAGGAGGAACGTT,0.388
15,CTCGAAAGGTCGTGCTCAGGTGAGTAGACCAAAC,3.08
16,TCAAGCAGGCCAGAGGGTCACTCAAGAGGTACGG,1.52
17,TCGAGTAGGTTAGTCGGGCCATTCAGCCAACATA,0.761
18,ATATGTAGGTTATCGGGTCATTAAGTTTGCGCAT,6.04
19,TTACCAAGGTGAAAGGTCGTCGATGCACGCCTTG,3.09
20,GCTGCTAGGTCAGGTTGATCAGCTAACGGGTACG,0.431
